According to PubChem BioAssay (Tox21):
Values joined by “and” are separate entries in the source; they are usually repeats but may differ in a detail not shown here. Equal values may be shown once. Inconclusive results are not listed. A call without a number means that no potency is given here. Some compounds were tested as several samples or in several runs, with calls that do not always agree. Active and inactive are the calls of the source. Unless noted, calls follow the shape of the dose curve; as a rule, active = well fitted curve in the direction sought with a large enough effect in the repeat runs; inconclusive = weak or mixed curves; inactive = no such curve, though single readings can be large; an effect the other way counts as inactive or inconclusive.

Assays:
[1] = molecular target: Estrogen receptor beta (Homo sapiens) (UniProt Q92731); assay: qHTS assay to identify small molecule antagonists of the estrogen receptor beta (ER-beta) signaling pathway (AID 1259378; active = well fitted inhibition curve with a large enough effect in the signal ratio in the repeat runs, not every such curve was filed as active; the % refers to the signal ratio)
Sequence of Estrogen receptor beta (Homo sapiens) (Q92731 whole entry, looked up): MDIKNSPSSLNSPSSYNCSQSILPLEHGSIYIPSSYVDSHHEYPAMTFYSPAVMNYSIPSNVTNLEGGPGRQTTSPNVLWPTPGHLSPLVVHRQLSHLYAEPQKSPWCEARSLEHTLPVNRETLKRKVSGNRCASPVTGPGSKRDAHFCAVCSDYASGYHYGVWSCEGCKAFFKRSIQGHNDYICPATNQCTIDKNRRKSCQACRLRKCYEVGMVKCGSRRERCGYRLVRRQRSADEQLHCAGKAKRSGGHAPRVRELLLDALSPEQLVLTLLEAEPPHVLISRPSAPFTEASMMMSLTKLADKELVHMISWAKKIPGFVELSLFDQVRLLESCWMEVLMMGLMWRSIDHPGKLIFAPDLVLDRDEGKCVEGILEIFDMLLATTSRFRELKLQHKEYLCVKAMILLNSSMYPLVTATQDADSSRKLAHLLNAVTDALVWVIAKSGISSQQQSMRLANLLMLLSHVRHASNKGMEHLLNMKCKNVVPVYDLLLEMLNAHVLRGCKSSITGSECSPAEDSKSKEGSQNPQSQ
Outline: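 ER-beta-UAS-bla HEK293T cells in 2% charcoal-stripped FBS medium treated with compound plus 1nM final 17-beta-estradiol for 16 hr at 37C. Beta-lactamase reporter read by FRET substrate fluorescence after 2 hours at room temperature.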

[2] = qHTS assay to identify small molecule agonists of the androgen receptor (AR) signaling pathway in the presence of an antagonist - cell viability counter screen (AID 1259379); also: nearly all actives have a fitted effect of over 25% in size; also: potency is read from the fitted curve at half-maximal effect
Outline: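 Nilutamide-containing (3.0uM final) MDA-kb2 cultures, 3,000 cells/well, were treated with compounds across 15 concentrations. After 16 hr at 37C with no CO2, cell viability was determined by CellTiter-Fluor fluorescence in the luciferase assay wells.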

[3] = qHTS assay to identify small molecule antagonists of the estrogen receptor beta (ER-beta) signaling pathway - cell viability counter screen (AID 1259382); also: nearly all actives have a fitted effect of over 55% in size; also: potency is read from the fitted curve at half-maximal effect
Outline: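 Viability is scored by CellTiter-Glo luminescence (30 min, room temperature) in ER-beta-UAS-bla HEK293T wells already read for reporter fluorescence. Compound exposure lasts 16 hr at 37C alongside 1nM 17-beta-estradiol in charcoal-stripped serum medium.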

[4] = molecular target: Estrogen receptor (Homo sapiens) (UniProt P03372); assay: qHTS assay to identify small molecule agonists of the estrogen receptor alpha (ER-alpha) signaling pathway in the presence of an antagonist (AID 1259383; calls by dose curve; also: top concentration of the series differs between compounds; nearly all actives have a fitted effect of over 15% in size)
Sequence of Estrogen receptor (Homo sapiens) (P03372 whole entry, looked up): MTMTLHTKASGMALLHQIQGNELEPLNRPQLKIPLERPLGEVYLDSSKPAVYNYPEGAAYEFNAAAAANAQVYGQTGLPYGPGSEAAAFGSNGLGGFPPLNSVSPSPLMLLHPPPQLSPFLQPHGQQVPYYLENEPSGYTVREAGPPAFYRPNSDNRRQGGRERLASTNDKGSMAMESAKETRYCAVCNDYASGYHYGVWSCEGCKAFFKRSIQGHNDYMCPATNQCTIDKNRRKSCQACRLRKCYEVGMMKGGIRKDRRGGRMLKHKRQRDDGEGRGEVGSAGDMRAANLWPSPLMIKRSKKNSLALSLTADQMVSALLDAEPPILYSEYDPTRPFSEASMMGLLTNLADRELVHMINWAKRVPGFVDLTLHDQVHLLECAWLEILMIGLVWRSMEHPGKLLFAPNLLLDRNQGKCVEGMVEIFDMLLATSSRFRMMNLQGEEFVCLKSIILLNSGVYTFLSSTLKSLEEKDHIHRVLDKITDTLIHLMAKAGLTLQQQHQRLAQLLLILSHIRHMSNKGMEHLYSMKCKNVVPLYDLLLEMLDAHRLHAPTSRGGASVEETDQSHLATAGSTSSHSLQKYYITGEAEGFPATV
Outline: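 Readout was ERE-driven luciferase luminescence in VM7Luc4E2 cells, which express full-length ER-alpha endogenously. Compounds were tested at 15 concentrations for 22hr alongside 10.0nM ICI-182,780 (final concentration).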

[5] = qHTS assay to identify small molecule agonists or antagonists of the thyroid stimulating hormone receptor (TSHR) signaling pathway - wild type cell line counter screen (AID 1259384; calls by dose curve)
Outline: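 Wild-type Hek293 cells, 800/well, 18 h at 37C, then compound with Ro20-1724 for 30 min RT. cAMP by HTRF (cAMP-d2/anti-cAMP cryptate), 1 h RT, fluorescence read. 15 concentrations, triplicates.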

[6] = molecular target: Thyrotropin receptor (Homo sapiens) (UniProt P16473); assay: qHTS assay to identify small molecule antagonists of the thyroid stimulating hormone receptor (TSHR) signaling pathway (AID 1259385; calls by dose curve; also: nearly all actives have a fitted effect of over 20% in size)
Sequence of Thyrotropin receptor (Homo sapiens) (P16473 whole entry, looked up): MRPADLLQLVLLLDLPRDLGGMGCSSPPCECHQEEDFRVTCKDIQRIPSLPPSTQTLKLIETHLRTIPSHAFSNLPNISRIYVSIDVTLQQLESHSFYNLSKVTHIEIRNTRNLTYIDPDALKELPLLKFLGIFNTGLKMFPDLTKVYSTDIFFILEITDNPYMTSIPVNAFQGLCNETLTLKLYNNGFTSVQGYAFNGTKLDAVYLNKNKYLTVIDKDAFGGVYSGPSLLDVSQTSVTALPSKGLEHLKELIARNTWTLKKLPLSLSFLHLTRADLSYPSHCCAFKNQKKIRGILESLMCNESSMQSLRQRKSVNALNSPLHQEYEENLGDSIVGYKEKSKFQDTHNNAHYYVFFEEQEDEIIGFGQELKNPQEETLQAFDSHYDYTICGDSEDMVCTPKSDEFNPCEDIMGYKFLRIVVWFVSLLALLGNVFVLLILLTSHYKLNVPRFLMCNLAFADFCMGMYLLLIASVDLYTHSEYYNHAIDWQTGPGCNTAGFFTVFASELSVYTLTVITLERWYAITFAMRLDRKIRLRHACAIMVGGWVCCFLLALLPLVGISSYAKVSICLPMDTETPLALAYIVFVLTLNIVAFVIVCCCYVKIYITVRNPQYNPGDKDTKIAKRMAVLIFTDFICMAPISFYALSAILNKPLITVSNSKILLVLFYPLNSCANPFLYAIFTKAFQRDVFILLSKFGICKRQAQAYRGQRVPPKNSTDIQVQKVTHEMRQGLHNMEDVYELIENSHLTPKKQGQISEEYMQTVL
Outline: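 TSHR-HEK293 cells (800/well) plated 18 h, then compounds with Ro20-1724 and TSH at 1.5 ng/mL final, 30 min at room temperature. cAMP quantified by HTRF (cAMP-d2/anti-cAMP-cryptate, 1 h); 15 concentrations in triplicate.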

[7] = qHTS assay to identify small molecule agonists of the estrogen receptor alpha (ER-alpha) signaling pathway in the presence of an antagonist - cell viability counter screen (AID 1259386);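 also: cells exposed to compounds for 22 h at 37 °C before the viability read; nearly all actives have a fitted effect of over 30% in size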; also: potency is read from the fitted curve at half-maximal effect
Outline: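 In this counter screen, compound effects on VM7Luc4E2 viability were tested in the presence of the antagonist ICI-182,780 at 10.0nM final. Compounds were dosed at 15 concentrations, exposure lasted 22hr, and the CellTiter-Fluor signal was read.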

[8] = molecular target: Progesterone receptor (Homo sapiens) (UniProt P06401); assay: qHTS assay to identify small molecule agonists of the progesterone receptor (PR) signaling pathway (AID 1346784; calls by dose curve; also: nearly all actives have a fitted effect of over 30% in size)
Sequence of Progesterone receptor (Homo sapiens) (P06401 whole entry, looked up): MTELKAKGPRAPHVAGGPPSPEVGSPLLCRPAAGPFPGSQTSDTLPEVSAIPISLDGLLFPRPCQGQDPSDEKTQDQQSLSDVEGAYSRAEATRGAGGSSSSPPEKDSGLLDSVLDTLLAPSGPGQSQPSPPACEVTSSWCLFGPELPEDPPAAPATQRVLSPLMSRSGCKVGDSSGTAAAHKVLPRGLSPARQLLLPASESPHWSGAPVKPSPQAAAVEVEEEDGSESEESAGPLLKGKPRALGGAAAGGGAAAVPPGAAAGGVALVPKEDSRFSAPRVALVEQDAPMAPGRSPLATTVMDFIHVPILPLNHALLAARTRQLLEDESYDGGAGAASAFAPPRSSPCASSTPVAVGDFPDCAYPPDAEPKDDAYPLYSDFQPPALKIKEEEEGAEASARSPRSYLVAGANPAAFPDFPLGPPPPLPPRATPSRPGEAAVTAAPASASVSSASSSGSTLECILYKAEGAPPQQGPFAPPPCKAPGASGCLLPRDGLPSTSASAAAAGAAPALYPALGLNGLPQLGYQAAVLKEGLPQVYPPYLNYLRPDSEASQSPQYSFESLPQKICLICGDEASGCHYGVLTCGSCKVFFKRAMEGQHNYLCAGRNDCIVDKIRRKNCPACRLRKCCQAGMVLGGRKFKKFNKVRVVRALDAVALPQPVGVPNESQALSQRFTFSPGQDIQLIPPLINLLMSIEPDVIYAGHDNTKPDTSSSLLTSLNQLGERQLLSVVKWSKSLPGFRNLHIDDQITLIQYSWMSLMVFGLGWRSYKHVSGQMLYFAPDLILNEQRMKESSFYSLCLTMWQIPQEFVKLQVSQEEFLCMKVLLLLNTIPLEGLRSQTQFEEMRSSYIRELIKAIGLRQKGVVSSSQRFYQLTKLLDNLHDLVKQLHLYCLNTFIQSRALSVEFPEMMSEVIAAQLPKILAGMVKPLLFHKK
Outline: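 PR-UAS-bla HEK 293T cells carrying a UAS-driven beta-lactamase reporter were seeded in medium with 2% charcoal-stripped FBS, preincubated 6 hr at 37C, then exposed to compounds in DMSO for 16 hr; agonism was read by LiveBLAzer B/G FRET fluorescence.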

[9] = molecular target: Progesterone receptor (Homo sapiens) (UniProt P06401); assay: qHTS assay to identify small molecule antagonists of the progesterone receptor (PR) signaling pathway (AID 1346795; active = well fitted inhibition curve with a large enough effect in the signal ratio in the repeat runs, not every such curve was filed as active; the % refers to the signal ratio)
Outline: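 PR-UAS-bla HEK293T cells carrying a UAS-driven beta-lactamase reporter were plated in medium with 2% charcoal-stripped FBS and rested 6 hr at 37C. Compounds were added with 1 nM R5020 (final) for 16 hr, then FRET substrate loaded 2 hr at room temperature.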

[10] = qHTS assay to identify small molecule antagonists of the progesterone receptor (PR) signaling pathway - cell viability counter screen (AID 1346798); also: nearly all actives have a fitted effect of over 50% in size; also: potency is read from the fitted curve at half-maximal effect
Outline: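 PR-UAS-bla HEK293T cells in medium with 2% charcoal-stripped FBS were treated with compounds plus R5020 for 16 hr at 37C. Cell viability was then read by CellTiter-Glo luminescence after 30 min at room temperature in the same wells.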

[11] = qHTS assay to identify small molecule agonists of the progesterone receptor (PR) signaling pathway - cell viability counter screen (AID 1346799; calls by dose curve; also: nearly all actives have a fitted effect of over 45% in size)
Outline: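 PR-UAS-bla HEK293T cells, 3,000 per well in medium with 2% charcoal-stripped FBS, were preincubated 6 hr at 37C, then exposed to compounds for 16 hr; viability was read as CellTiter-Glo luminescence after 30 min at room temperature.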

[12] = qHTS assay to identify small molecule antagonists of the TGF-beta/Smad signaling pathway - cell viability counter screen (AID 1346824); also: nearly all actives have a fitted effect of over 50% in size
Outline: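 SBE-bla HEK 293T cells, incubated overnight, then compound plus 0.25 ng/mL TGF-beta1 (stock added) for 5 hr at 37 C. Viability was read in the same wells by CellTiter-Glo luminescence after 30 min at room temperature.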

[13] = qHTS assay to identify small molecule agonists of the TGF-beta/Smad signaling pathway - cell viability counter screen (AID 1346829); also: top concentration of the series differs between compounds; nearly all actives have a fitted effect of over 45% in size
Outline: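 Compound-treated SBE-bla HEK 293T cells (5 hr, 37 C) were assessed for viability with CellTiter-Glo in parallel with the reporter read.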

[14] = qHTS assay to identify small molecule agonists of the TGF-beta/Smad signaling pathway (AID 1346859; active = well fitted activation curve with a large enough effect in the signal ratio in the repeat runs, not every such curve was filed as active; the % refers to the signal ratio; also: series mostly up to about 77 µM)
Outline: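 HEK 293T cells stably carrying a beta-lactamase reporter driven by the Smad binding element were seeded overnight, exposed to DMSO-dissolved compounds for 5 hr at 37 C, 5% CO2, then loaded with FRET substrate for 2 hr at room temperature.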

[15] = molecular target: Thyrotropin-releasing hormone receptor (Homo sapiens) (UniProt P34981); assay: qHTS assay to identify small molecule antagonists of the thyrotropin-releasing hormone receptor (TRHR) signaling pathway (AID 1346877; active = well fitted inhibition curve with a large enough effect in the repeat runs, not every such curve was filed as active; also: series mostly up to about 51 µM)
Sequence of Thyrotropin-releasing hormone receptor (Homo sapiens) (P34981 whole entry, looked up): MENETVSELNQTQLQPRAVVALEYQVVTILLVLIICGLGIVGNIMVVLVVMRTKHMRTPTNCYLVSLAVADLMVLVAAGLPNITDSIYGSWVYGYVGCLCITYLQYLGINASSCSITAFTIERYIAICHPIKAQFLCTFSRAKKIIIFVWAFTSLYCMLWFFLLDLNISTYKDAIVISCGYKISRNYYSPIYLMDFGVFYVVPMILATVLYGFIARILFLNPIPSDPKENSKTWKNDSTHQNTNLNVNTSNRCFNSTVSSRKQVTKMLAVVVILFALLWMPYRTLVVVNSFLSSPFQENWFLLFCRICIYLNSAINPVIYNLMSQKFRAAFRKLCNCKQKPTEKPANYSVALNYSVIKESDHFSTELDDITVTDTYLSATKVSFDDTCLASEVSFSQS
Outline: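 Kinetic fluorescence (3 min, 1 s resolution) following stimulation with TRH at 1 nM final; HEK293 cells bearing human TRHR; 5 min compound preincubation at RT; concentration-response over 15 points, triplicates.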

[16] = molecular target: Thyrotropin-releasing hormone receptor (Homo sapiens) (UniProt P34981); assay: qHTS assay to identify small molecule agonists of the thyrotropin-releasing hormone receptor (TRHR) signaling pathway (AID 1346891; calls by dose curve; also: potency is read from the fitted curve at half-maximal effect; as to activation: series mostly up to about 58 µM)
Outline: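 TRHR-expressing HEK293 cells were plated 18 h at 37 °C/5% CO2, loaded with calcium dye 2 h at 37 °C, then given compound in DMSO; fluorescence was read kinetically for 3 min at 1 s intervals.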

[17] = Human pregnane X receptor (PXR) small molecule agonists, qHTS cell viability counter screen (AID 1346977); also: nearly all actives have a fitted effect of over 50% in size; also: potency is read from the fitted curve at half-maximal effect
Outline: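 PXR-Luc HepG2 cells in medium with 5% charcoal-stripped FBS were pre-incubated 5hr, then exposed to compounds for 24hr at 37C. Viability was read in the same wells by CellTiter-Fluor fluorescence, reagent added after 23hr with a 1hr incubation.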

[18] = Caspase-3/7 induction in HepG2 cells by small molecules, qHTS assay (AID 1346978); also: nearly all actives have a fitted effect of over 15% in size
Outline: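 Wild-type HepG2 cells, 2,000/well, settled 5 hr at 37 C and 5% CO2, then compound-treated for 17 hr; caspase-3/7 activity read by luminescent Caspase-Glo 3/7 after 30 min at room temperature.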

[19] = molecular target: Androgen receptor (Homo sapiens) (UniProt P10275); assay: qHTS assay to identify small molecule agonists of the androgen receptor (AR) signaling pathway in the presence of an antagonist (AID 1259381; calls by dose curve; also: nearly all actives have a fitted effect of over 15% in size)
Sequence of Androgen receptor (Homo sapiens) (P10275 whole entry, looked up): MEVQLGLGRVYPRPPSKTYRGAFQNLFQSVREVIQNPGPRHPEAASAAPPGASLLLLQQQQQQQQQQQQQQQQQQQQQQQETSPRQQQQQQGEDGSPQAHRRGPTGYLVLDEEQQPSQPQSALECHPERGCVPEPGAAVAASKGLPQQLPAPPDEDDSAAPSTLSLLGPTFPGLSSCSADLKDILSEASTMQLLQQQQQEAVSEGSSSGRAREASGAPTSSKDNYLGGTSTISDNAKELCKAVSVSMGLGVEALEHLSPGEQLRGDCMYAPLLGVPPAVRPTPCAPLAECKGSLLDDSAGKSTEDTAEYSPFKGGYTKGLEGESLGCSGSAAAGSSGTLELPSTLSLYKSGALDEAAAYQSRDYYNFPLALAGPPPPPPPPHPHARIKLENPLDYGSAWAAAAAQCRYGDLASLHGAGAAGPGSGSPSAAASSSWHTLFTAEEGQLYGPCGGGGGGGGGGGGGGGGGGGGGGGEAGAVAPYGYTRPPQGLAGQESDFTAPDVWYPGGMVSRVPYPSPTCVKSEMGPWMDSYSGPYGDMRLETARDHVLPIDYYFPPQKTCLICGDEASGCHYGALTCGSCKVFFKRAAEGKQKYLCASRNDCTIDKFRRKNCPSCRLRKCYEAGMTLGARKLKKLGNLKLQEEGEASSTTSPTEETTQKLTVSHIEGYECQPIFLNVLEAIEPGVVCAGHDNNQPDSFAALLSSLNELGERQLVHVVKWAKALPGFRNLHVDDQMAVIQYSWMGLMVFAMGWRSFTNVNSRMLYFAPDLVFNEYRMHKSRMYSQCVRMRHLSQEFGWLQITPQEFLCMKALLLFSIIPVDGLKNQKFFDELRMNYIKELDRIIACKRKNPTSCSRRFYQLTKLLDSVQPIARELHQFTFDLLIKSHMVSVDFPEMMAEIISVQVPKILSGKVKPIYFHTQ
Outline: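 Reporter-gene luminescence from MDA-kb2 cells exposed 16hr at 37C (0% CO2) to 15-point compound titrations with 3.0uM final nilutamide as AR antagonist.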

[20] = qHTS assay to identify small molecule agonists of the estrogen receptor beta (ER-beta) signaling pathway - cell viability counter screen (AID 1259380); also: nearly all actives have a fitted effect of over 30% in size
Outline: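 Steps: plate ER-beta-UAS-bla HEK293T cells, rest 6 hr; add compounds in DMSO; incubate 16 hr at 37C, 5% CO2; add FRET substrate 2 hr; add CellTiter-Glo, wait 30 min at room temperature; read luminescence.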

Row | SMILES | Potency [1] | Potency [2] | Potency [3] | Potency [4] | outcome [5] | outcome [6] | Potency [7] | Potency [8] | Potency [9] | Potency [10] | Potency [11] | Potency [12] | Potency [13] | outcome [14] | outcome [15] | Potency [16] | Potency [17] | Potency [18] | Potency [19] | Potency [20]
1 | O=C1O[C@H](CO)[C@@H](O)[C@H](O)[C@H]1O | inactive | inactive | inactive | inactive | inactive | inactive | inactive | inactive | inactive | inactive | inactive | inactive | inactive | inactive | inactive | inactive | inactive | inactive |  | 
2 | O=Nc1ccc(O)cc1 | inactive | 47.4 µM (active) and inactive | inactive | inactive | inactive | inactive | 47.4 µM (active) and inactive |  |  | inactive | inactive | inactive | inactive | inactive | inactive | inactive | inactive | inactive | inactive | 
3 | CC1COc2ccccc2N1C(=O)C(Cl)Cl (centres undefined) | inactive |  | inactive | inactive | inactive | inactive |  | inactive |  |  |  | inactive | inactive | inactive | inactive | inactive | 39.8 µM (active) | inactive |  | 
4 | C[C@@H](O)[C@H]1C(=O)N2C(C(=O)O)=C(S[C@@H]3CN[C@H](C(=O)N(C)C)C3)[C@H](C)[C@H]12 | inactive | inactive | inactive |  | inactive | inactive | inactive | inactive | inactive | inactive | inactive | inactive | inactive | inactive |  |  | inactive | inactive |  | 
5 | CCCCCCCCC | inactive | inactive | inactive | inactive | inactive | inactive | inactive | inactive | inactive | inactive | inactive | inactive | inactive | inactive | inactive | inactive | inactive | inactive |  | 
6 | CCCCNC(N)=O | inactive | inactive | inactive |  |  |  |  | inactive |  | inactive | inactive | inactive | inactive |  | inactive | inactive | inactive | inactive |  | 
7 | CC(C)NCC(O)COc1cccc2ccccc12 (centres undefined) |  | inactive | 27.6 µM (active) |  |  |  | inactive | inactive |  | 30.9 µM (active) and 27.3 µM (active) |  | inactive | inactive | inactive | inactive | inactive and 43.7 µM (active) | 39.8 µM (active) | inactive |  | 
8 | c1ccc2ccccc2c1 |  | inactive | inactive | inactive | inactive | inactive | inactive | inactive |  | inactive | inactive | inactive | inactive | inactive | inactive | inactive | inactive | inactive |  | inactive
9 | O=S(=O)(Oc1ccc(Cl)cc1Cl)c1ccccc1 |  | inactive | inactive | inactive | inactive | inactive |  | inactive |  | inactive | inactive | inactive | inactive |  |  |  | inactive | inactive |  | inactive
10 | OC[C@@H](O)[C@@H](O)[C@H](O)[C@@H](O)CO |  | inactive | inactive | inactive | inactive | inactive |  | inactive | inactive | inactive | inactive | inactive | inactive | inactive |  |  | inactive | inactive |  | 
11 | Oc1c(Cl)cc(Cl)c(Cl)c1Cl |  | inactive |  | inactive | inactive | inactive | inactive |  | inactive | inactive |  | inactive | inactive | inactive | inactive | inactive |  | inactive |  | 
12 | CCCCCCCCCCC=CC1CC(=O)OC1=O (centres undefined) |  | inactive | inactive |  | inactive | inactive | inactive | inactive | inactive | inactive | inactive | inactive | inactive | inactive |  |  | inactive | inactive |  | inactive
13 | CCOC(=O)/C=C\C(=O)OCC |  | inactive | inactive | inactive | inactive | inactive | inactive | inactive | inactive | inactive | inactive | inactive | inactive |  | inactive | inactive | inactive | inactive |  | inactive
14 | CCCCCCCCCC(=O)O |  | inactive | inactive |  | inactive | inactive | inactive | inactive | inactive | inactive | inactive | inactive | inactive | inactive | inactive | inactive | inactive | inactive | inactive | inactive
15 | CCOC(=O)C1OC1c1ccccc1 (centres undefined) |  | inactive | inactive |  |  |  |  | inactive |  | inactive | inactive | inactive | inactive | inactive | inactive | inactive | inactive | inactive |  | 
